Test results as given in PubChem BioAssay (NCATS).
Results filed as inconclusive are left out. Calls come from the whole dose curve; as a rule, active = well fitted curve in either direction with a large enough effect (not every such curve was filed as active); inconclusive = small, poorly fitted or top-dose-only effect, or another doubt; inactive = flat fitted curve, though single readings scatter.

Assay: NFAT Signaling Pathway (AID 444);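 note: carbachol stimulus at about its EC50 of 1 µM final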
Settings: Jurkat NFAT-bla M1, carbachol, beta-lactamase ratio, 5 h; at 7.69 µM (top of the series) unless noted
Summary of the method: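 Jurkat cells with NFAT-driven β-lactamase reporter and co-expressed M1 receptor, stimulated with carbachol (final 1 uM, ~EC50), compound titration, 5 h at 37 °C. CCF4 loaded 1 h at RT; 460/530 nm ratio gave %activity and AC50.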
% is set by controls: 0 for no effect and ±100 for the full control effect.

Activity change, negative = inhibition, inactive:
O=c1c(-c2ccccc2)nc2cnc(Oc3cccc(Cl)c3)nc2n1C1CC1 10.9%
CNc1nc(-c2cccnc2)nc2ccccc12 2.11%
Cn1cc(-c2nc3cnc(Oc4ccccc4)nc3n(Cc3cccs3)c2=O)c2ccccc21 23.5%
COc1cccc(Cn2c(=O)c(-c3ccc(Cl)cc3)nc3cnc(OC)nc32)c1 8.55%
c1ccc(CNc2ccnc(-c3ccc4c(c3)OCO4)n2)cc1 15.5%

Assay: Stat Signaling Pathway (AID 446);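 note: ME-180 cervical cancer cells given 40 pM IL-6 alongside compound; SIE-controlled beta-lactamase reporter measured as 460/530 nm FRET emission ratio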
Settings: ME-180 SIE beta-lactamase reporter, IL-6 stimulated, 5 h; at 7.69 µM (top of the series) unless noted
Summary of the method: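 ME-180 cells carrying a SIE-driven beta-lactamase reporter are stimulated with 40 pM IL-6 for 5 h at 37C in the presence of compound. The 460/530 nm FRET substrate ratio is read after 2.5 h at RT. Data are normalised to 300 pM IL-6 and to 125 nM JAK inhibitor controls.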

activity, negative = inhibition, inactive:
Cc1nc2cnc(Oc3cccc(Cl)c3)nc2n(C2CC2)c1=O -13.7%
CNc1ncncc1-c1ccccc1C(F)(F)F 22.6%
CC(=O)NCCNc1nc(-c2ccc(C(=O)N(C)C)cc2)nc2ccccc12 11.4%
COc1ccc(CNc2ccnc(-c3ccc(C(=O)N(C)C)cc3)n2)c(OC)c1 -4.52%
Clc1ccccc1-c1cc(NCCN2CCOCC2)ncn1 2.93%
COc1ccc(CNc2cc(-c3cccnc3)ncn2)c(OC)c1 2.95%
CCNc1ncc2nc(-c3ccc(OC)cc3)c(=O)n(CCC#N)c2n1 -7.35%
FC(F)(F)c1ccccc1-c1cncnc1NCc1cccnc1 -1.05%
COc1ncc2nc(-c3cn(C)c4ccccc34)c(=O)n(C)c2n1 7.15%
CN(C)C(=O)c1ccc(-c2cncnc2NCc2ccccc2)cc1 9.3%
COc1ccc(-n2c(=O)c(CCc3ccccc3)nc3cncnc32)cc1 -3.17%
Cc1nc2cnc(N(C)C)nc2n(-c2ccccc2)c1=O -16.5%
COc1ccccc1CNc1ncncc1-c1ccc(C(=O)N(C)C)cc1 9.05%
COc1ccc(CNc2ncncc2-c2ccccc2C(F)(F)F)c(OC)c1 2.4%
COCCn1c(=O)c(-c2cccc(C#N)c2)nc2cnc(N3CCOCC3)nc21 3.4%
CNc1ncncc1-c1ccccc1C 2.49%
O=c1cnc2cnc(Oc3ccccc3)nc2n1C1CC1 -13.1%
COCCn1c(=O)c(-c2cccc(C#N)c2)nc2cnc(Oc3ccc(OC)cc3)nc21 -15%
O=c1c(-c2ccccc2)nc2cncnc2n1-c1ccccc1 0.883%
CN(C)C(=O)c1ccc(-c2nccc(N(C)Cc3ccco3)n2)cc1 4.76%
CS(=O)(=O)Nc1cccc(-c2cc(NCc3cccs3)ncn2)c1 -1.82%
COc1ccc(-c2nc3cnc(OC)nc3n(C)c2=O)cc1 15.6%
c1ccc(CNc2ncncc2-c2cccnc2)cc1 -3.91%
CN(C)c1ncc2nc(-c3cccs3)c(=O)n(-c3ccccc3)c2n1 21.3%
Cn1c(=O)c(-c2ccc(Cl)cc2)nc2cnc(OCc3ccccc3)nc21 -4.02%
COc1cccc(Cn2c(=O)c(-c3ccc(Cl)cc3)nc3cnc(N4CCN(C)CC4)nc32)c1 4.58%
COc1cccc(Cn2c(=O)c(CCc3ccccc3)nc3cncnc32)c1 -9.09%
Cn1c(=O)c(-c2ccccc2)nc2cnc(Nc3ccccc3)nc21 8.87%
COc1ncc2ncc(=O)n(C3CC3)c2n1 6.59%
Cc1cnc(CNc2cc(-c3ccccc3C(F)(F)F)ncn2)cn1 8.02%
CN(C)C(=O)c1ccc(-c2cncnc2NCc2cccnc2)cc1 17.6%
COc1ncc2nc(-c3ccc(F)cc3)c(=O)n(CCc3ccccc3)c2n1 -5.82%
N#Cc1cccc(-c2nccc(-n3ccnc3)n2)c1 4.18%
O=c1c(-c2ccccc2)nc2cnc(Oc3cccc(Cl)c3)nc2n1C1CC1 -5.81%
CNc1nc(-c2cccnc2)nc2ccccc12 -3.74%
Cn1cc(-c2nc3cnc(Oc4ccccc4)nc3n(Cc3cccs3)c2=O)c2ccccc21 11%
COc1cccc(Cn2c(=O)c(-c3ccc(Cl)cc3)nc3cnc(OC)nc32)c1 4.34%
c1ccc(CNc2ccnc(-c3ccc4c(c3)OCO4)n2)cc1 -18.3%
